# In paper PMC5540273 (PLoS ONE, 2017):
# Where two headings read alike, the source gives them in different places.
# What was measured:
# [1] = test system: SgK110; details: concentration: 1 μM, replicates: in singlicate; n = 1
# [2] = test system: T1, TAK1; details: concentration: 1 μM, replicates: in singlicate; n = 1
# T1 construct: gene MAP3K7
# [3] = test system: TAOK1; details: concentration: 1 μM, replicates: in singlicate; n = 1
# [4] = test system: TAOK2; details: concentration: 1 μM, replicates: in singlicate; n = 1
# [5] = test system: TAOK3; details: concentration: 1 μM, replicates: in singlicate; n = 1
# [6] = test system: TBK1; details: concentration: 1 μM, replicates: in singlicate; n = 1
# [7] = test system: TEC; details: concentration: 1 μM, replicates: in singlicate; n = 1
# [8] = test system: TESK1; details: concentration: 1 μM, replicates: in singlicate; n = 1
# [9] = test system: TGFBR1; details: n = 1
# [10] = test system: TGFBR2; details: concentration: 1 μM, replicates: in singlicate; n = 1
# [11] = test system: TIE1; details: concentration: 1 μM, replicates: in singlicate; n = 1
# [12] = test system: T2, TIE2; details: concentration: 1 μM, replicates: in singlicate; n = 1
# T2 construct: gene TEK
# [13] = test system: TLK1; details: concentration: 1 μM, replicates: in singlicate; n = 1
# [14] = test system: TLK2; details: concentration: 1 μM, replicates: in singlicate; n = 1
# [15] = test system: TNIK; details: concentration: 1 μM, replicates: in singlicate; n = 1
# [16] = test system: TNK1; details: concentration: 1 μM, replicates: in singlicate; n = 1
# [17] = test system: TNK2; details: concentration: 1 μM, replicates: in singlicate; n = 1
# [18] = test system: TNNI3K; details: concentration: 1 μM, replicates: in singlicate; n = 1
# [19] = test system: T3, TRKA; details: concentration: 1 μM, replicates: in singlicate; n = 1
# T3 construct: gene NTRK1
# [20] = test system: TRKB; details: concentration: 1 μM, replicates: in singlicate; n = 1
# [21] = concentration: 1 μM, replicates: in singlicate
# 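Also: KINOMEscan kinase panel screen.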
structure (smiles),measurement,setting,value
FC(F)(F)c1cc(Nc2nccc(-c3c(-c4ccc(Cl)cc4)nn4ncccc34)n2)ccc1Cl [GW829351],%Inh,[1],23%
same,%Inh,[2],0%
same,%Inh,[3],0%
same,%Inh,[4],2%
same,%Inh,[5],0%
same,%Inh,[6],2%
same,%Inh,[7],0%
same,%Inh,[8],0%
same,%Inh,[9]; [21],21%
same,%Inh,[10],0%
same,%Inh,[11],0%
same,%Inh,[12],0%
same,%Inh,[13],0%
same,%Inh,[14],0%
same,%Inh,[15],12%
same,%Inh,[16],21%
same,%Inh,[17],0%
same,%Inh,[18],0%
same,%Inh,[19],0%
same,%Inh,[20],0%
O=C(Nc1ccccc1F)NC1CCN(c2ccnc(Nc3ccc(F)cc3)n2)C1 (centres unmarked) [GSK1379722],%Inh,[1],0%
same,%Inh,[2],0%
same,%Inh,[3],0%
same,%Inh,[4],0%
same,%Inh,[5],0%
same,%Inh,[6],0%
same,%Inh,[7],6%
same,%Inh,[8],16%
same,%Inh,[9]; [21],25%
same,%Inh,[10],0%
same,%Inh,[11],0%
same,%Inh,[12],0%
same,%Inh,[13],0%
same,%Inh,[14],0%
same,%Inh,[15],0%
same,%Inh,[16],0%
same,%Inh,[17],27%
same,%Inh,[18],0%
same,%Inh,[19],0%
same,%Inh,[20],32%
C[C@H]1CC[C@@H](C(=O)Nc2ccccc2)CN1c1cc(-c2ccc3c(N)n[nH]c3c2)nc(N)n1 [GSK2283293],%Inh,[1],0%
same,%Inh,[2],0%
same,%Inh,[3],0%
same,%Inh,[4],0%
same,%Inh,[5],0%
same,%Inh,[6],7%
same,%Inh,[7],11%
same,%Inh,[8],26%
same,%Inh,[9]; [21],14%
same,%Inh,[10],0%
same,%Inh,[11],26%
same,%Inh,[12],0%
same,%Inh,[13],4%
same,%Inh,[14],0%
same,%Inh,[15],0%
same,%Inh,[16],0%
same,%Inh,[17],17%
same,%Inh,[18],0%
same,%Inh,[19],0%
same,%Inh,[20],0%
Cc1cc(N2CCC(NS(=O)(=O)c3ccc(F)cc3)CC2)nc(Nc2cccc(C#N)c2)n1.O=C(O)C(F)(F)F [GSK1653537],%Inh,[1],6%
same,%Inh,[2],0%
same,%Inh,[3],0%
same,%Inh,[4],0%
same,%Inh,[5],0%
same,%Inh,[6],1%
same,%Inh,[7],0%
same,%Inh,[8],9%
same,%Inh,[9]; [21],0%
same,%Inh,[10],11%
same,%Inh,[11],3%
same,%Inh,[12],0%
same,%Inh,[13],5%
same,%Inh,[14],0%
same,%Inh,[15],0%
same,%Inh,[16],0%
same,%Inh,[17],11%
same,%Inh,[18],0%
same,%Inh,[19],0%
same,%Inh,[20],0%
FC(F)(F)c1ccc(-c2cc(-c3c[nH]nc3-c3ccccn3)ccn2)cc1 [GW599550],%Inh,[1],0%
same,%Inh,[2],28%
same,%Inh,[3],0%
same,%Inh,[4],0%
same,%Inh,[5],0%
same,%Inh,[6],18%
same,%Inh,[7],0%
same,%Inh,[8],17%
same,%Inh,[9]; 1 µM,88%
same,%Inh,[10],77%
same,%Inh,[11],4%
same,%Inh,[12],0%
same,%Inh,[13],11%
same,%Inh,[14],11%
same,%Inh,[15],78%
same,%Inh,[16],0%
same,%Inh,[17],16%
same,%Inh,[18],0%
same,%Inh,[19],0%
same,%Inh,[20],0%
COC(=O)c1cccc(NC(=O)NCCNc2ccnc(Nc3ccc(F)cc3)n2)c1 [GSK1379883],%Inh,[1],0%
same,%Inh,[2],0%
same,%Inh,[3],0%
same,%Inh,[4],0%
same,%Inh,[5],0%
same,%Inh,[6],16%
same,%Inh,[7],0%
same,%Inh,[8],23%
same,%Inh,[9]; [21],13%
same,%Inh,[10],0%
same,%Inh,[11],0%
same,%Inh,[12],0%
same,%Inh,[13],1%
same,%Inh,[14],0%
same,%Inh,[15],0%
same,%Inh,[16],0%
same,%Inh,[17],14%
same,%Inh,[18],0%
same,%Inh,[19],19%
same,%Inh,[20],0%
FC(F)(F)c1ccc(-c2nn3ncccc3c2-c2ccnc(Nc3cccc(C(F)(F)F)c3)n2)cc1 [GW828205],%Inh,[1],23%
same,%Inh,[2],0%
same,%Inh,[3],0%
same,%Inh,[4],32%
same,%Inh,[5],0%
same,%Inh,[6],51%
same,%Inh,[7],7%
same,%Inh,[8],3%
same,%Inh,[9]; [21],0%
same,%Inh,[10],0%
same,%Inh,[11],0%
same,%Inh,[12],52%
same,%Inh,[13],0%
same,%Inh,[14],8%
same,%Inh,[15],0%
same,%Inh,[16],0%
same,%Inh,[17],0%
same,%Inh,[18],0%
same,%Inh,[19],0%
same,%Inh,[20],0%
O=C(c1ccc(-c2cc(-c3c[nH]nc3-c3ccccn3)ccn2)cc1)N1CCCC1 [GW792479],%Inh,[1],6%
same,%Inh,[2],0%
same,%Inh,[3],0%
same,%Inh,[4],45%
same,%Inh,[5],0%
same,%Inh,[6],59%
same,%Inh,[7],8%
same,%Inh,[8],20%
same,%Inh,[9]; 1 µM,93.6%
same,%Inh,[10],39%
same,%Inh,[11],0%
same,%Inh,[12],27%
same,%Inh,[13],0%
same,%Inh,[14],0%
same,%Inh,[15],48%
same,%Inh,[16],21%
same,%Inh,[17],0%
same,%Inh,[18],0%
same,%Inh,[19],0%
same,%Inh,[20],0%
Cn1cc(-c2ccc3c(c2)CCN3C(=O)Cc2cccc(C(F)(F)F)c2)c2c(N)ncnc21 [GSK2606414],%Inh,[1],0%
same,%Inh,[2],0%
same,%Inh,[3],4%
same,%Inh,[4],0%
same,%Inh,[5],3%
same,%Inh,[6],9%
same,%Inh,[7],1%
same,%Inh,[8],5%
same,%Inh,[9]; [21],0%
same,%Inh,[10],9%
same,%Inh,[11],46%
same,%Inh,[12],24%
same,%Inh,[13],2%
same,%Inh,[14],0%
same,%Inh,[15],0%
same,%Inh,[16],0%
same,%Inh,[17],0%
same,%Inh,[18],0%
same,%Inh,[19],35%
same,%Inh,[20],46%
Cl.Cl.c1ccc(-c2cc3ccncc3cc2OC2CCNCC2)cc1 [GSK1122999],%Inh,[1],0%
same,%Inh,[2],0%
same,%Inh,[3],0%
same,%Inh,[4],0%
same,%Inh,[5],4%
same,%Inh,[6],21%
same,%Inh,[7],12%
same,%Inh,[8],7%
same,%Inh,[9]; [21],2%
same,%Inh,[10],0%
same,%Inh,[11],1%
same,%Inh,[12],0%
same,%Inh,[13],0%
same,%Inh,[14],7%
same,%Inh,[15],0%
same,%Inh,[16],6%
same,%Inh,[17],27%
same,%Inh,[18],26%
same,%Inh,[19],0%
same,%Inh,[20],0%
